Experimental data taken from PubChem BioAssay AID651744 (Broad Institute, 2012).
The campaign covered roughly 5,600 compounds. About 3,100 (55%) were called active. Another 3% or so got no clear call; they are omitted. The set was probably picked from earlier hits. The list is a sample of the results. A number with no mark means an inactive call.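 Rule for the calls: active = mean loss of cell viability signal at or above a set limit, and enough replicates individually reaching it; inconclusive = meets only the mean limit or only the replicate share; inactive = meets neither condition.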

Assay: viability loss of mouse 3T3 cells – cell-based, cherry-pick, single point, set 2, cytotoxicity control, confirmation (AID 651744);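 note: 0% = median of neutral control wells and 100% = median of positive control wells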
Details: NIH/3T3 viability, CellTiter-Glo ATP luminescence, 90 h; at 24.9 µM; active compounds read high
O=C(CN1CCOCC1)N1CCCCN2[C@@H](CO)[C@H](c3ccc(-c4ccccc4)cc3)[C@@H]2C1 gave an inhibition of 6.88%.
With O=C(Nc1ccc2c(c1)[C@@H]1C[C@H](CC(=O)N3CCOCC3)O[C@@H](CO)[C@@H]1O2)c1ccc2c(c1)OCO2 the inhibition was 4.7%.
With O=C(C1CC1)N1CCCCN2[C@H](CO)[C@H](c3ccc(-c4cccc(F)c4)cc3)[C@H]2C1 the inhibition was 56.9% (active).
With Cc1cccc(-c2ccc([C@H]3[C@@H](CO)N4CCCCN(Cc5cncnc5)C[C@H]34)cc2)c1 the inhibition was 102% (active).
In the case of Cc1ccccc1-c1ccc([C@@H]2[C@H](CO)N3CCCCN(S(=O)(=O)c4ccc(F)cc4)C[C@@H]23)cc1, the inhibition is reported as 102% (active).
For O=C(C1CCCC1)N1CCCCN2[C@@H](CO)[C@H](c3ccc(-c4cccc(F)c4)cc3)[C@@H]2C1, the inhibition was 105% (active).
O=S(=O)(Cc1ccccc1)N1CCCCN2[C@@H](CO)[C@H](c3ccc(-c4cccnc4)cc3)[C@@H]2C1 gave an inhibition of -12.4%.
In the case of C[C@H](CO)N1C[C@H](C)[C@H](CN(C)C(=O)C2CCCCC2)Oc2ncc(C#Cc3cccc(F)c3)cc2C1=O, the inhibition is reported as 92.3% (active).
In the case of CC(C)C#Cc1ccc([C@H]2[C@H](CO)N3CCCCN(C(=O)NC(C)C)C[C@@H]23)cc1, the inhibition is reported as 50% (active).
For Cc1cccc(-c2ccc([C@@H]3[C@H](CO)N4CCCCN(C(=O)c5ccc6c(c5)OCO6)C[C@@H]34)cc2)c1, the inhibition was 105% (active).
With CCCNC(=O)N1[C@@H]2c3cccc(=O)n3C[C@H]1[C@H](CO)[C@H]2C(=O)NCC(F)(F)F the inhibition was -10.7%.
With C[C@@H]1CN([C@H](C)CO)C(=O)Cc2cc(NC(=O)c3ccncc3)ccc2O[C@H]1CN(C)Cc1ccc(-c2ccccc2)cc1 the inhibition was 102% (active).
For COc1ccc(CN(C)C[C@H]2OCCCC[C@H](C)Oc3ccc(NC(=O)Nc4ccc5c(c4)OCO5)cc3C(=O)N([C@H](C)CO)C[C@@H]2C)cc1, the inhibition was 103% (active).
With O=C(NCC1CCCCC1)[C@H]1[C@H](CO)[C@H]2Cn3c(cccc3=O)[C@H]2N1C(=O)CC1CC1 the inhibition was 2.76%.
Compound C[C@H](O)C#Cc1ccc([C@@H]2[C@H]3CN(S(=O)(=O)c4ccccc4)CCCCN3[C@H]2CO)cc1 has an inhibition of 25.4%.
For COc1ccc(S(=O)(=O)Nc2ccc3c(c2)C(=O)N([C@H](C)CO)C[C@H](C)[C@H](CN(C)Cc2ccc(C(F)(F)F)cc2)O3)cc1, the inhibition was 97.6% (active).
For CCC(=O)N1CCCCN2[C@H](C1)[C@@H](c1ccc(-c3ccc(F)cc3)cc1)[C@@H]2CO, the inhibition was 48.8% (active).
In the case of C[C@H](CO)N1C[C@H](C)[C@@H](CN(C)Cc2ccncc2)Oc2cc(Br)ccc2S1(=O)=O, the inhibition is reported as 51.2% (active).
For C[C@@H]1CCCCO[C@H](CN(C)S(=O)(=O)c2ccc(F)cc2)[C@H](C)CN([C@@H](C)CO)C(=O)c2cc(NS(=O)(=O)c3ccccc3)ccc2O1, the inhibition was -19.2%.
With CCCNC(=O)N(C)C[C@@H]1Oc2ncc(C#Cc3ccccc3F)cc2C(=O)N([C@@H](C)CO)C[C@H]1C the inhibition was 41.6% (active).
In the case of COc1cccc(S(=O)(=O)Nc2ccc3c(c2)[C@H]2C[C@H](CC(=O)NCc4ccc(Cl)cc4)O[C@H](CO)[C@H]2O3)c1, the inhibition is reported as 4.86%.
With O=C(NCc1ccccn1)[C@@H]1[C@@H](CO)[C@@H]2Cn3c(ccc(/C=C/c4ccccc4)c3=O)[C@H]1N2CC1CC1 the inhibition was 47.4% (active).
In the case of CNC[C@H]1OCCCC[C@@H](C)Oc2ccc(NS(C)(=O)=O)cc2C(=O)N([C@H](C)CO)C[C@H]1C, the inhibition is reported as -29.3%.
For C[C@H]1CCCCO[C@H](CN(C)Cc2ccccc2)[C@@H](C)CN([C@@H](C)CO)C(=O)c2cc(NC(=O)NC3CCCCC3)ccc2O1, the inhibition was 102% (active).
In the case of C[C@@H]1CN([C@@H](C)CO)C(=O)c2cc(NC(=O)Nc3cccc4ccccc34)ccc2O[C@@H](C)CCCCO[C@H]1CN(C)Cc1ccccc1, the inhibition is reported as 104% (active).
Work on C[C@H](CO)N1C[C@H](C)[C@H](CN(C)C(=O)Nc2ccc(C(F)(F)F)cc2)OCCCC[C@H](C)Oc2ccc(NC(=O)C3CCCCC3)cc2C1=O yielded an inhibition of -9.18%.
For Cc1ccc(-c2ccc([C@H]3[C@H](CO)N4CCCCN(Cc5cncnc5)C[C@@H]34)cc2)cc1, the inhibition was 64.8% (active).
In the case of N#C[C@@H]1[C@@H](c2ccccc2)[C@@H](CO)N1C(=O)Cc1ccccc1, the inhibition is reported as 17%.
CCCC#Cc1ccc([C@@H]2[C@@H](C#N)N(C(=O)C3CCCC3)[C@@H]2CO)cc1 gave an inhibition of 23.7%.
In the case of C[C@H](CO)N1C[C@H](C)[C@H](CN(C)Cc2cccnc2)Oc2cc(C#CC3CCCC3)ccc2S1(=O)=O, the inhibition is reported as 104% (active).
In the case of O=C(Nc1ccccc1F)N1CCCCN2[C@H](CO)[C@@H](c3ccc(-c4cccnc4)cc3)[C@H]2C1, the inhibition is reported as 14.6%.
In the case of O=C(CN1CCOCC1)N1CCCCN2[C@H](CO)[C@H](c3ccc(-c4ccccc4)cc3)[C@@H]2C1, the inhibition is reported as 16.2%.
With C[C@H](O)C#Cc1ccc([C@H]2[C@H]3CN(S(=O)(=O)Cc4ccccc4)CCCCN3[C@H]2CO)cc1 the inhibition was 30.3% (active).
In the case of CCCC#Cc1ccc2c(c1)O[C@@H](CN(C)C(=O)c1ccccc1F)[C@H](C)CN([C@H](C)CO)S2(=O)=O, the inhibition is reported as 24.6%.
For C[C@H](CO)N1C[C@H](C)[C@H](CN(C)Cc2ccc(C(F)(F)F)cc2)OCCCC[C@H](C)Oc2ccc(NS(=O)(=O)c3ccc(Cl)cc3)cc2C1=O, the inhibition was 105% (active).
For C[C@@H]1CCCCO[C@H](CN(C)Cc2ccc(Cl)c(Cl)c2)[C@H](C)CN([C@@H](C)CO)C(=O)c2cc(NC(=O)C3CCCCC3)ccc2O1, the inhibition was 50.7% (active).
For C[C@H]1CCCCO[C@H](CN(C)Cc2ccc(C(F)(F)F)cc2)[C@@H](C)CN([C@@H](C)CO)C(=O)c2cc(NC(=O)C3CCCCC3)ccc2O1, the inhibition was 25.9% (active).
For C[C@H]1CN([C@@H](C)CO)S(=O)(=O)c2ccc(C#CC3CCCC3)cc2O[C@@H]1CN(C)C(=O)c1cccc(F)c1, the inhibition was 105% (active).
C[C@@H]1CCCCO[C@H](CN(C)C(=O)Nc2ccc(C(F)(F)F)cc2)[C@H](C)CN([C@H](C)CO)C(=O)c2cc(NC(=O)Nc3ccc(C(F)(F)F)cc3)ccc2O1 showed an inhibition of -27.4%.
For COc1ccc(S(=O)(=O)N(C)C[C@H]2Oc3c(NC(=O)Nc4cccc5ccccc45)cccc3C(=O)N([C@@H](C)CO)C[C@H]2C)cc1, the inhibition was 26.1%.
In the case of C[C@@H]1CN([C@H](C)CO)C(=O)c2cc(NS(=O)(=O)c3ccc(Cl)cc3)ccc2O[C@@H](C)CCCCO[C@H]1CN(C)Cc1ccccc1, the inhibition is reported as 103% (active).
Compound C[C@H](CO)N1C[C@H](C)[C@@H](CN(C)Cc2ccc(C(F)(F)F)cc2)OCCCC[C@H](C)Oc2ccc(NC(=O)C3CCCCC3)cc2C1=O has an inhibition of 22.4%.
Work on COc1ccc(NC(=O)N(C)C[C@@H]2OCCCC[C@@H](C)Oc3ccc(NS(=O)(=O)c4ccc(Cl)cc4)cc3C(=O)N([C@H](C)CO)C[C@H]2C)cc1 yielded an inhibition of -14.7%.
With Cc1ccc(S(=O)(=O)N(C)C[C@@H]2OCCCC[C@@H](C)Oc3ccc(NS(=O)(=O)c4ccc(F)cc4)cc3C(=O)N([C@H](C)CO)C[C@H]2C)cc1 the inhibition was -22.2%.
In the case of COc1ccc(-c2ccc([C@H]3[C@H]4CN(C(=O)c5ccc6c(c5)OCO6)CCCCN4[C@H]3CO)cc2)cc1, the inhibition is reported as 67.5% (active).
With COc1ccc(NC(=O)Nc2ccc3c(c2)C(=O)N([C@H](C)CO)C[C@@H](C)[C@H](CN(C)Cc2ccc(Cl)c(Cl)c2)OCCCC[C@@H](C)O3)cc1 the inhibition was -0.512%.
In the case of CN(C)CC#Cc1ccc([C@H]2[C@H]3CN(S(=O)(=O)c4ccccc4F)CCCCN3[C@H]2CO)cc1, the inhibition is reported as 18.4%.
With O=C(c1cnccn1)N1CC[C@@H]2[C@H](CO)Nc3ccc(-c4cccc(F)c4)cc3[C@@H]21 the inhibition was 42.7% (active).
In the case of C[C@@H]1CN([C@@H](C)CO)C(=O)c2cc(NC(=O)Nc3cccc4ccccc34)ccc2O[C@H]1CN(C)Cc1ccc(Cl)c(Cl)c1, the inhibition is reported as 18.8%.
Cc1noc(C)c1S(=O)(=O)Nc1ccc2c(c1)C(=O)N([C@@H](C)CO)C[C@@H](C)[C@H](CN(C)S(=O)(=O)c1ccc(Cl)cc1)OCCCC[C@H](C)O2 gave an inhibition of -2.59%.
For C[C@@H]1CCCCO[C@@H](CN(C)Cc2ccc3c(c2)OCO3)[C@@H](C)CN([C@@H](C)CO)C(=O)c2cc(NC(=O)Nc3ccccc3)ccc2O1, the inhibition was 16%.
In the case of CS(=O)(=O)N1[C@@H](C#N)[C@H](c2ccc(C#CC3CCCCC3)cc2)[C@@H]1CO, the inhibition is reported as 75.2% (active).
In the case of C[C@@H]1CCCCO[C@@H](CN(C)Cc2ccccc2)[C@H](C)CN([C@H](C)CO)C(=O)c2cc(NC(=O)Nc3cccc4ccccc34)ccc2O1, the inhibition is reported as 105% (active).
For C[C@@H]1CN([C@H](C)CO)C(=O)c2cc(C#CC3CCCCC3)cnc2O[C@@H]1CN(C)C(=O)NC1CCCC1, the inhibition was 75.6% (active).
With CC(C)NC(=O)N1[C@H](C#N)[C@H](c2ccc(C#CC3CCCCC3)cc2)[C@H]1CO the inhibition was 67.4% (active).
O=C(C1CCC1)N1CCCCN2[C@H](CO)[C@H](c3ccc(-c4ccncc4)cc3)[C@@H]2C1 showed an inhibition of -9.25%.
Compound COCC(=O)N1CC[C@@H]2[C@@H](CO)Nc3ccc(-c4cccc(C#N)c4)cc3[C@@H]21 has an inhibition of 5.66%.
For C[C@H](CO)N1C[C@H](C)[C@@H](CN(C)Cc2ccc(-c3ccccc3)cc2)Oc2ccc(NC(=O)CCC(F)(F)F)cc2CC1=O, the inhibition was 105% (active).
For CO[C@H](CN(C)S(=O)(=O)c1ccc(Cl)cc1)[C@@H](C)CN(Cc1ccccc1Cl)[C@H](C)CO, the inhibition was 74% (active).
For CN1c2ccc(-c3ccccc3)cc2[C@@H]2[C@@H](CCN2C(=O)c2ccncc2)[C@@H]1CO, the inhibition was 18.7%.
With C[C@@H]1CN([C@H](C)CO)C(=O)Cc2cc(NC(=O)Cc3ccccc3)ccc2O[C@H]1CN(C)Cc1ccc(Oc2ccccc2)cc1 the inhibition was 83.1% (active).
C[C@H](CO)N1C[C@H](C)[C@@H](CN(C)C(=O)Nc2ccnc(N3CCOCC3)c2)OCc2ccccc2-c2ccccc2C1=O gave an inhibition of 17.3%.
With C[C@H]1CN([C@@H](C)CO)C(=O)CCCn2cc(nn2)CO[C@H]1CN(C)C(=O)c1ccccc1 the inhibition was 7.66%.
In the case of N#C[C@H]1[C@@H](c2ccc(C3=CCCCC3)cc2)[C@@H](CO)N1C(=O)NC1CCCCC1, the inhibition is reported as 60.1% (active).
For C[C@H](CO)N1C[C@H](C)[C@H](CN(C)Cc2ccc(-c3ccccc3)cc2)Oc2ccc(NC(=O)Nc3ccc(F)cc3)cc2CC1=O, the inhibition was 103% (active).
For CC(C)CC#Cc1ccc2c(c1)O[C@H](CN(C)Cc1ccccc1F)[C@@H](C)CN([C@@H](C)CO)S2(=O)=O, the inhibition was 105% (active).
